BAZ2B inh = BAZ2B (human) inhibition; Q9UIF8; AlphaScreen BAZ2B-H3K14Ac peptide displacement; Potency, µM (top dose mostly 114 µM), for inactives: top-dose activity change, negative = inhibition, hits mostly inhibitors; actives 4.4% (n = 360,000); also: % is scaled to controls: 0 for no effect and ±100 for the full control effect; nearly all actives have a fitted effect of over 60% in size
Target sequence (Q9UIF8 whole entry, looked up): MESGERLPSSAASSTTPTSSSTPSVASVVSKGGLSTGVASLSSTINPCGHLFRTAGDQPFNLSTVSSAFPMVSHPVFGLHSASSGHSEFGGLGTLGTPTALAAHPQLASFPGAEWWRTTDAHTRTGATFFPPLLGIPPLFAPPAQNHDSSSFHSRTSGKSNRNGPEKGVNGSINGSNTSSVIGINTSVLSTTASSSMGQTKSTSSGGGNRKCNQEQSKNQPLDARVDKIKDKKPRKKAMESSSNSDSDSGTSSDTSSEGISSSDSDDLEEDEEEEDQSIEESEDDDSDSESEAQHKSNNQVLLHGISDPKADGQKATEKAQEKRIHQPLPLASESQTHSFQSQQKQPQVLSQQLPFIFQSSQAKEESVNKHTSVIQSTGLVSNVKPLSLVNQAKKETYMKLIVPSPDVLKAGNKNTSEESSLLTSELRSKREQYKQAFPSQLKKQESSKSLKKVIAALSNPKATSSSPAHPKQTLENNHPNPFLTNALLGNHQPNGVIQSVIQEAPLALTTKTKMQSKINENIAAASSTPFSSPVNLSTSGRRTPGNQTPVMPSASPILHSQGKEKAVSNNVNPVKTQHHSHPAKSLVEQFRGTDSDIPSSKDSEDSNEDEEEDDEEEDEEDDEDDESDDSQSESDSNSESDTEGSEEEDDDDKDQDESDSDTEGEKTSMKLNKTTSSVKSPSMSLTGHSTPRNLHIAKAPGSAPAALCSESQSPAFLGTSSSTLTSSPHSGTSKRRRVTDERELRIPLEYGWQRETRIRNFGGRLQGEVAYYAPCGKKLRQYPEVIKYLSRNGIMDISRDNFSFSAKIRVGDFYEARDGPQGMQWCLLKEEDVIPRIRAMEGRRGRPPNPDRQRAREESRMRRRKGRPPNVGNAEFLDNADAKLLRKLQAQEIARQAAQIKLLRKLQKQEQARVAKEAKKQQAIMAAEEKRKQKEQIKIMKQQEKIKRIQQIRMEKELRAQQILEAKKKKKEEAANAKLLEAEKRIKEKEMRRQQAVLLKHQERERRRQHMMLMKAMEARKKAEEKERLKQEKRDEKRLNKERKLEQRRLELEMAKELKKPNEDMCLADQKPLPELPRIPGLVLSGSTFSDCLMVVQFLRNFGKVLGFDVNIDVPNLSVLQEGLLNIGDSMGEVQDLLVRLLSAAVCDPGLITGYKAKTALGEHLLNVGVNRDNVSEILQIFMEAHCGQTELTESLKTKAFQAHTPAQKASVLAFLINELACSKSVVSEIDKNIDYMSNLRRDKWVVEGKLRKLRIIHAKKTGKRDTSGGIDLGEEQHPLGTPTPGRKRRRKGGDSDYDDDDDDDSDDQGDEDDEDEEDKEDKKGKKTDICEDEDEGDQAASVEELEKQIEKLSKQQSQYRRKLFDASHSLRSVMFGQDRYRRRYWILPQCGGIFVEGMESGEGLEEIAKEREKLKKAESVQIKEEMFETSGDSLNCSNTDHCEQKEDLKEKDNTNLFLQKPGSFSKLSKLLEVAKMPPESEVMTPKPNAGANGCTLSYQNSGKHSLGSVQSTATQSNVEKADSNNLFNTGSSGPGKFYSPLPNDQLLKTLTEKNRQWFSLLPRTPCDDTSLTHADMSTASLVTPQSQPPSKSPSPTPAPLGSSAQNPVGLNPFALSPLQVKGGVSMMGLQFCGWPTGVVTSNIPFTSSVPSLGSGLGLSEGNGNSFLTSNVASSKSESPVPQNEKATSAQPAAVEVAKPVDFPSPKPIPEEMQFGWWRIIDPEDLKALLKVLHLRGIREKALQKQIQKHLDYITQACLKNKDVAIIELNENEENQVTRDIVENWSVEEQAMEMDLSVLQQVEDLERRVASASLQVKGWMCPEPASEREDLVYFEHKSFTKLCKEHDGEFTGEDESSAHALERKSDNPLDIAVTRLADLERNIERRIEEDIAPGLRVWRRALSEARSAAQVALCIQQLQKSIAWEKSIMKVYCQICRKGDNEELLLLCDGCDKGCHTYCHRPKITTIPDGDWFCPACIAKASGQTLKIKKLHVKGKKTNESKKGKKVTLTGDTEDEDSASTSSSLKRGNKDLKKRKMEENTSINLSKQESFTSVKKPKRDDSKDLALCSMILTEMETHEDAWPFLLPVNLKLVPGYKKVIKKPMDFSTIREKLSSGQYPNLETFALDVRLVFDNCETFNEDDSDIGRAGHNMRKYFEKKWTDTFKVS
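Inhibition is scored as reduced AlphaScreen emission. The BAZ2B/b-H3(5-23)K14Ac complex (50 nM each) in PBS pH 7.4, 0.01% Tween-20 meets compound (up to 110 uM) for 30 min at RT before bead addition.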
GLS inhibitor = glutaminase GLS (human) inhibition; GLS enzymatic activity, qHTS titration; O94925; AID 624170; actives 0.21% (n = 410,000); Potency, µM (titrated, usually from 45.5 µM), for the others: top-dose activity change, negative = inhibition, most hits filed as inhibitors; also: % is scaled to controls: 0 for no effect and ±100 for the full control effect
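Compounds were pin-transferred onto hKGA, after which L-glutamine (1 mM solution) and a detection mix of glutamate oxidase, HRP and Amplex Red were added. Initial and 30 min RT fluorescence reads were collected.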
JMJD2A Tudor = inhibitors of human JMJD2A Tudor domain; AlphaScreen JMJD2A-Tudor / H3K4me3 peptide binding; Potency, µM (doses to about 114 µM), without a hit: at the highest dose activity change, negative = inhibition, usual class: inhibitors; actives 4.4% (n = 390,000); AID 504339; also: % is scaled to controls: 0 for no effect and ±100 for the full control effect; nearly all actives have a fitted effect of over 50% in size
L3MBTL1 block = blocks human L3MBTL1. Potency, µM (highest dose often 57.1 µM), for the others: at the highest dose activity, negative = inhibition, actives largely listed as inhibitors. actives 0.66% (n = 230,000). AlphaScreen L3MBTL1–H3K9me1 peptide binding. Q9Y468. AID 485360; also: % is scaled to controls: 0 for no effect and ±100 for the full control effect; nearly all actives have a fitted effect of over 60% in size
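First, the protein-peptide complex forms for 30 min at room temperature (L3MBTL1 50 nM, biotinylated H3K9me1 peptide 75 nM). Next, compounds are pin-transferred and incubated 30 min. Finally, AlphaScreen beads are added and read after 30 min.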
G9a block = G9a (human) methyltransferase inhibition; Potency, µM (highest dose often 102 µM), inactives show at the highest dose activity, negative = inhibition, hits mostly inhibitors; actives 8.8% (n = 350,000); Q96KQ7; AID 504332; G9a H3K9 monomethylation, AlphaScreen, 2 h; also: % is scaled to controls: 0 for no effect and ±100 for the full control effect; nearly all actives have a fitted effect of over 75% in size
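Methyltransferase reactions run at room temperature for 2 h (20 nM enzyme, 500 nM biotin-H3K9 peptide, 20 uM SAM) after a 15 min compound preincubation; product detected by AlphaScreen beads and anti-H3K9me1 antibody.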
HP1b chromo inh = inhibitors of HP1-beta chromodomain binding to methylated histone tails; P83916; actives 0.56% (n = 390,000); AlphaScreen HP1-beta / biotin-H3K9me3 peptide binding; Potency, µM (doses to about 114 µM), inactives show top-dose activity change, negative = inhibition, hits mostly inhibitors; also: nearly all actives have a fitted effect of over 70% in size
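AlphaScreen: HP1-beta (50 nM) preformed 30 min with biotin-H3(1-18)K9me3 peptide (50 nM) in PBS pH 7.4, 0.01% Tween-20. Compound added for 30 min at RT, then streptavidin donor/nickel chelate acceptor beads (10 ug/mL) for 30 min.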
Numbers without * were called inactive; ? = inconclusive; . = not tested or not shown; ! = not confirmed by another sample; [ ] = remark or other dose. Sampled rows, rich in hits. Any-hit rate of the full collection: about 10%. Calls follow the shape of the dose curve; as a rule, active = well fitted curve in the direction sought with a large enough effect; inconclusive = small, poorly fitted or top-dose-only effect, or another doubt; inactive = no such curve, though single readings can be large; an effect the other way counts as inactive or inconclusive. Potency is read from the fitted curve at half-maximal effect.

SMILES	BAZ2B inh	GLS inhibitor	JMJD2A Tudor	L3MBTL1 block	G9a block	HP1b chromo inh
COc1ccc(Br)cc1CNC(=O)C1CCCN(S(C)(=O)=O)C1 (stereo not given)	9.0%	-0.5%	-9.8%	6.7%	-2.0%[12.7 µM]	11.8%
Cc1ccc(/C=C/C(=O)c2cc(Br)ccc2OC(=O)c2ccco2)cc1	-21.9%	-9.8%	-10.7%[11.4 µM]	-9.0%	-49.1%[59 µM]	-26.4%
COc1ccccc1CNC(=O)CSc1nc(=O)[nH]c2c1CCCC2	-1.5%	-6.2%	-10.1%	.	4.7%[59 µM]	8.4%
Cc1ccc(-n2c(C)cc(/C=N/NC(=O)c3ccncc3)c2C)c(C)c1	44.7µM*	0.0%	?	-16.2%	?	5.8%
COc1ccc(CNC(=O)C2CCN(c3nc4ccccc4[nH]3)CC2)c(OC)c1	23.4%	6.0%	-11.7%	.	11.5%[59 µM]	47.5%[57 µM]
N/C(=N\N=C/c1ccc(F)cc1)N/N=C\c1ccc(F)cc1	?	3.3%	?	11.0%	50.1µM*	-8.1%
COc1ccc(OC)c(CNC(=O)c2cnc3c(C)cccn3c2=O)c1	4.2%	3.2%	2.7%	.	4.9%[59 µM]	27.0%
COc1ccc(CC(=O)N2CCN(c3ccccc3F)CC2)cc1OC	-1.4%	-5.9%	0.0%	-2.0%	25.1%[59 µM]	32.5%
Cc1ccc(N2C(N)=C(C#N)C(c3cc(CN4CCOCC4)cs3)C3=C2CC(C)(C)CC3=O)cc1 (stereo not given)	-13.2%	-15.0%	-8.8%	.	50.1µM*	24.6%
O=C(Nc1nnc(C2CC2)s1)C1Cc2ccccc2CN1C(=O)c1ccco1 (stereo not given)	50.1µM*	-0.1%	?	?	20µM*	?
Cc1ccc(OCCn2cc(/C=C3\C(=O)NN(c4ccccc4)C3=O)c3ccccc32)cc1	?	-11.1%	?	-6.6%	-12.4%[59 µM]	-9.5%
COc1cc(CN2CCN(c3cc(C)ccc3C)CC2)cc([N+](=O)[O-])c1O	.	40.2%	?	.	.	-21.6%
O=C1C=CC(=Nc2ccc(F)cc2)O1	.	12.3%	44.7µM*	.	.	22.4µM*
Cc1ccc(C)c(-c2nnc(NC(=O)c3ccc4c(c3)OCCO4)o2)c1	9.9%	3.2%	-20.1%	.	54.3%[59 µM]	25.0%[57 µM]
COc1ccc(N2CCN(C(CNC(=O)C(=O)NCCc3ccccc3)c3cccnc3)CC2)cc1 (stereo not given)	-2.4%	29.6%	-17.8%	.	-5.6%[59 µM]	39.4%
O=C(C1CC(c2ccccc2O)=NO1)N1CCCCC1 (stereo not given)	?	-14.7%	89.1µM*	.	?	-3.9%
CCOc1ccc(NC(=O)CN(C)C(=O)c2ccccc2CCc2ccccc2)cc1OCC	-3.1%	-4.3%	-32.6%	-6.0%	56.2µM*	39.9%
S=C(NCCCN1CCOCC1)Nc1ccc(Cl)cc1	9.3%	8.4%	1.4%	7.5%	17.6%[59 µM]	43.1%
O=C(O)C1CC(=O)N(c2ccc(F)cc2)C1 (stereo not given)	-1.2%	-0.3%	50.1µM*	.	-10.2%[12.7 µM]	?
CO[C@H]1C[C@@H]2CC[C@@H](C)[C@@](O)(O2)C(=O)C(=O)N2CCCC[C@H]2C(=O)OC([C@H](C)C[C@@H]2CC[C@@H](O)[C@H](OC)C2)CC(=O)[C@H](C)/C=C(\C)[C@@H](O)[C@@H](OC)C(=O)[C@H](C)C[C@H](C)/C=C/C=C/C=C/1C (stereo not given in full)	.	.	.	.	25.1µM*!	.
O=C(COC(=O)c1cccc2c1C(=O)c1ccccc1C2=O)NC1CCCCC1	39.8µM*	5.2%	39.8µM*	-13.5%	17.8µM*	?
CC(C)(C)c1onc(OCP(=O)(O)O)c1CC(N)C(=O)O (stereo not given)	.	.	.	.	5.32µM*	.
COc1ccc(-c2csc(Nc3cccnc3)n2)cc1OC	-5.6%	-3.9%	-16.0%[57.1 µM]	-1.7%	50.1µM*	60.2%
COCC(C)n1c(-c2ccc3c(c2)NC(=O)CO3)csc1=Nc1ccc(OC(F)F)cc1 (stereo not given)	12.6µM*	-10.2%	?	.	-4.1%[12.7 µM]	?
Fc1cc2[nH]c(=S)[nH]c2c(Br)c1N1CCSCC1	-25.5%	4.4%	-24.6%	.	10µM*	?
SMILES	BAZ2B inh	GLS inhibitor	JMJD2A Tudor	L3MBTL1 block	G9a block	HP1b chromo inh
NC(=O)[C@@H]1CCCCNc2c(F)cc([N+](=O)[O-])cc2C(=O)N[C@@H](CC(=O)O)C(=O)NCC(=O)N1	-3.6%	0.5%	-6.2%	7.7%	?	52.6%
Cn1c2cc(S(C)=O)sc2c2cnn(Cc3cccc(O)c3)c(=O)c21 (stereo not given)	.	.	4.3%	.	.	.
Cc1cc(=S)cc(C)n1CCO	-7.2%	6.1%	-16.0%	0.7%	12.6µM*	12.8%
COc1ccc(NC(=O)CN(C)C(=O)c2cc(-c3ccc(Cl)cc3)nc3ccccc23)cc1	-22.1%	-10.8%	-27.6%	-6.1%	?	18.2%
Cc1cccc(N2C(=O)/C(=C/c3cccnc3)SC2=S)c1	?	-2.9%	?	?	15.8µM*	-7.7%
CCOc1ccc(S(=O)(=O)NCCC(=O)N(C)CC(=O)Nc2ccc(N3CCOCC3)cc2)cc1	-3.1%	25.8%	-13.6%	4.2%	35.5µM*	7.1%
COc1ccc(/C=N\NC(=O)c2ccc([N+](=O)[O-])cc2)cc1COc1c(F)c(F)cc(F)c1F	-1.6%	0.0%	-23.7%	.	63.1µM*	1.6%
CC(C)NC(=O)C1=CC(c2ccc3c(c2)OCO3)=NS(=O)(=O)N1C	5.0%	5.3%	-11.9%	.	-5.3%[59 µM]	6.3%
COCCN(CCOC)Cc1cc(=O)oc2cc(C)ccc12	.	0.6%	.	.	.	.
Cc1cc(C)cc(OCCCn2c(-c3ccc(Cl)cc3)nc3ccccc3c2=O)c1	11.3%	-9.5%	2.4%	.	-32.2%[59 µM]	20.8%
CCN(CC)CCCNC(=O)C(C)n1nc(C)n2c(cc3occc32)c1=O (stereo not given)	5.7%	0.5%	-0.7%	.	-7.0%[59 µM]	28.5%
CCOC(=O)c1cc(-c2ccc(OC)cc2)n(CCC(=O)NCc2ccccc2OC)c1C	?	-12.5%	-30.8%	.	?	9.6%
CC(=O)Oc1ccc(C(=O)[C@H]2[C@H]3C(=O)N(c4ccc(C)cc4C)C(=O)[C@H]3[C@@H]3C=CC=NN32)cc1	-35.7%	7.6%	?	-21.5%	3.55µM*	-22.4%
Cc1ccc2c(c1)c(=O)c1ccccc1n2CCCC(=O)Nc1cc(Cl)ccc1C	23.9%	-6.8%	-26.1%	.	8.7%[59 µM]	57.0%
Cc1ccccc1NC(=S)NCCc1ccccc1	?	10.0%	1.4%	-6.3%	?	20.9%
COc1ccc(OC)c(C(=O)NC(CC(N)=O)c2ccc(NCc3ccccn3)c([N+](=O)[O-])c2)c1 (stereo not given)	?	-0.6%	-19.3%	-7.7%	-2.1%	39.3%

Bioassay records: PubChem BioAssay, National Center for Advancing Translational Sciences (NCATS)
